LmPK inh – LmPK (Leishmania mexicana) enzyme inhibition | Potency, µM (top dose mostly 57.5 µM), for the others: top-dose activity change, negative = inhibition, actives largely listed as inhibitors | 290,000 compounds, 0.37% hits | Q27686 | purified LmPK, Kinase-Glo ATP luminescence, 1 h; active = well fitted curve in the direction sought with a large enough effect; inconclusive = small, poorly fitted or top-dose-only effect, or another doubt; inactive = no such curve, though single readings can be large; an effect the other way counts as inactive or inconclusive; note: potency is the fitted concentration of half-maximal effect; % is set by controls: 0 for no effect and ±100 for the full control effect
Target sequence (Q27686 whole entry, looked up): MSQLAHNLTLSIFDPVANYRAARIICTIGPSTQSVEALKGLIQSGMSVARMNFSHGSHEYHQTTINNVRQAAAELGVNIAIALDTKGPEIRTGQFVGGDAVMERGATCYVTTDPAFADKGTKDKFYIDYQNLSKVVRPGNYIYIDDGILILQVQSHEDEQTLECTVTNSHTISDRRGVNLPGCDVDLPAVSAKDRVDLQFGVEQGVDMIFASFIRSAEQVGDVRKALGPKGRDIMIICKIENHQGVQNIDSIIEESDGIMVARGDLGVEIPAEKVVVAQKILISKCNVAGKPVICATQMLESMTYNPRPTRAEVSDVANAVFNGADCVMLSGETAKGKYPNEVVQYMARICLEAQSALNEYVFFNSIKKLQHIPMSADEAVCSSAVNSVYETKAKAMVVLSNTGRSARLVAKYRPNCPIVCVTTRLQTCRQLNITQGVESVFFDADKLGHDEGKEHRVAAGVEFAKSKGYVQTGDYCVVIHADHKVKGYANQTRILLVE
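qHTS format; LmPK 0.1 nM; substrates PEP 0.5 mM and ADP 0.1 mM. One-hour room-temperature incubation, then coupled luciferase luminescence; 0.5 nM enzyme wells mark activation.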
CHX counter – affects cycloheximide protein synthesis inhibition readout, counter-screen. cell reporter, cycloheximide protein synthesis inhibition counterscreen. max response, %. 300,000 compounds, 12% hits. AID 2314; in the data active = max response mostly above about 13%, no sharp cut-off; inactive = mostly below about 14%; note: read at 38.3 µM for the half of the compounds with a filed dose; 0% is about no effect
SARS PLP yeast – inhibitors of SARS-CoV papain-like protease in yeast; S. cerevisiae expressing SARS-CoV PLpro, growth rescue; Potency, µM (top dose mostly 32.9 µM), inactives show at the highest dose activity, positive = growth rescue, most hits filed as activators; 330,000 compounds, 0.19% hits; AID 485353; note: potency is the fitted concentration of half-maximal effect; 0% is about no effect; nearly all actives have a fitted effect of over 55% in size
TbPYK inhibitor – blocks Trypanosoma brucei pyruvate kinase. TbPYK enzyme, Kinase-Glo Plus ATP luminescence, 45 min. Potency, µM (top dose mostly 76.8 µM), for the others: at the highest dose activity, negative = inhibition, actives largely listed as inhibitors. 410,000 compounds, 0.12% hits. AID 624173; active = well fitted curve in the direction sought with a large enough effect; inconclusive = small, poorly fitted or top-dose-only effect, or another doubt; inactive = no such curve, though single readings can be large; an effect the other way counts as inactive or inconclusive; note: potency is the fitted concentration of half-maximal effect; % is set by controls: 0 for no effect and ±100 for the full control effect; nearly all actives have a fitted effect of over 50% in size
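Luminescent Kinase-Glo Plus end-point after 45 min room-temperature reaction of T. brucei pyruvate kinase started with 130 uM ADP (final). Buffer TEA 50 mM pH 7.2 with KCl, MgCl2, BSA, Tween-20; titration-based qHTS with fitted concentration-effect curves.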
Shiga inhibitor – inhibitors of Shiga toxin in Vero cells. inhibition, % at 38.7 µM. Vero cells, Shiga toxin protein synthesis inhibition reporter. AID 2315. 290,000 compounds, 9.2% hits; in the data active = inhibition mostly above about 28%, no sharp cut-off; inactive = mostly below about 43%; note: 0% is about no effect
NS1 function inh – inhibitors of influenza NS1 protein function; AID 2326; 270,000 compounds, 0.4% hits; Potency, µM (series often up to 46.1 µM), inactives show at the highest dose activity, positive = more growth; note: potency is the fitted concentration of half-maximal effect; actives are rising curves; nearly all actives have a fitted effect of over 50% in size
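Growth recovery, yeast-based: influenza A NS1 expressed in S. cerevisiae causes slow growth, and suppressors are detected by OD600. The parent strain without NS1 is used as positive control.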
Starred values were filed as active, the others as inactive; [ ] = dose if it differs, or a comment. Only a selection was taken, and hits are over-represented in it overall. Unless noted, calls come from the whole dose curve.

What do the screens show for `Cc1cccc(NC(=O)NCC2CC2)c1`?
LmPK inh: -1.2%; CHX counter: 14.1*; SARS PLP yeast: -1.5%; TbPYK inhibitor: -8.7%; Shiga inhibitor: 36.6; NS1 function inh: -1.2%

Results for CCCCN1C(=O)C(=O)N(CC(=O)N2N=C3/C(=C/c4ccco4)CCCC3C2c2ccco2)C1=O (centres undefined) ?
LmPK inh: 6.3%; CHX counter: 20.4*; SARS PLP yeast: -3.7%; TbPYK inhibitor: -2.0%; Shiga inhibitor: 49.4*

How did CCc1nc2c(OCc3ccccc3)cccn2c1N(C)C(C)=O do in these assays?
TbPYK inhibitor: -8.6%

Results for Cc1ccc(-c2cc(C(=O)Nc3cccnc3)[nH]n2)c(O)c1C ?
LmPK inh: -4.8%; CHX counter: 38.8*; SARS PLP yeast: -0.3%; TbPYK inhibitor: 4.3%; Shiga inhibitor: 100.4*; NS1 function inh: -3.7%

What do the screens show for `Cc1ccc(SCCC(=O)NC(C)(C)C)cc1`?
LmPK inh: 4.3%; CHX counter: 44.3*; SARS PLP yeast: -5.4%; TbPYK inhibitor: -6.0%; Shiga inhibitor: 73.2*; NS1 function inh: 12.9%

Results for Cc1cc(C)cc(N2C(=O)NC(=O)/C(=C\C=C\c3ccco3)C2=O)c1 ?
LmPK inh: 1.8%; CHX counter: 13.1; SARS PLP yeast: 1.7%; TbPYK inhibitor: -22.4%; Shiga inhibitor: 48.7*; NS1 function inh: 8.8%

Results for Cc1cccc(C(=O)NNC(=O)c2ccccc2O)c1 ?
LmPK inh: -0.5%; CHX counter: 38.8*; SARS PLP yeast: -2.9%; TbPYK inhibitor: 2.6%; Shiga inhibitor: 37.5*; NS1 function inh: -17.4%

What do the screens show for `CCN(CC)S(=O)(=O)c1ccc(-c2csc(=Nc3cccc(C(F)(F)F)c3)n2Cc2ccc3c(c2)OCO3)cc1`?
TbPYK inhibitor: 0.7%

How did CSCc1ccc(C(=O)NCc2ccc(F)cc2)cc1 do in these assays?
LmPK inh: -0.8%; CHX counter: 3.2; SARS PLP yeast: -2.8%; TbPYK inhibitor: -6.0%; Shiga inhibitor: -52.2; NS1 function inh: 3.9%

Results for Cc1ccc(NC(=O)c2c(C)nn(-c3ccccc3)c2-n2cccc2)c(Cl)c1 ?
TbPYK inhibitor: -10.6%

How did COc1cccc(NC(=O)c2ccc(NC(=O)C(C)C)cc2)c1 do in these assays?
LmPK inh: -28.5%; CHX counter: 23.2*; SARS PLP yeast: -0.6%; TbPYK inhibitor: -7.6%; Shiga inhibitor: 52.1*; NS1 function inh: -4.9%

How did COc1cc(OC)c(OC)cc1/C=C/c1nc2cc3ccccc3cc2c(=O)n1-c1ccc(F)cc1F do in these assays?
TbPYK inhibitor: -4.8%

Results for Fc1cccc2sc(Nc3nc4cc5c(cc4s3)OCCO5)nc12 ?
LmPK inh: -3.7%; CHX counter: 51.1*; SARS PLP yeast: -19.3%; TbPYK inhibitor: -1.7%; Shiga inhibitor: 95.8*; NS1 function inh: 7.6%

Results for O=C(CSc1nnc(-c2ccc(O)cc2)o1)Nc1ccccc1 ?
LmPK inh: 2.2%; CHX counter: 28.2*; SARS PLP yeast: 3.8%; TbPYK inhibitor: -4.3%; Shiga inhibitor: 60.6*; NS1 function inh: -6.3%

What do the screens show for `CC1CCCN(c2ncnc3c2cnn3-c2ccc(Cl)cc2)C1` (centres undefined)?
LmPK inh: -5.3%; CHX counter: 61.8*; SARS PLP yeast: 0.2%; TbPYK inhibitor: -11.2%; Shiga inhibitor: 59.5*; NS1 function inh: 10.3%

What do the screens show for `O=C(NC(=S)Nc1ccc(Br)c(Cl)c1)C1CC1`?
LmPK inh: -7.3%; CHX counter: 25.5*; SARS PLP yeast: inconclusive; TbPYK inhibitor: 3.2%; Shiga inhibitor: 32.2*; NS1 function inh: -2.8%

How did COc1ccc2c(c1OC)C(=O)OC2Nc1ncccc1C (centres undefined) do in these assays?
LmPK inh: 0.8%; CHX counter: -1.6; SARS PLP yeast: 2.2%; TbPYK inhibitor: 3.1%; Shiga inhibitor: -12.7; NS1 function inh: 3.8%

Results for O=c1oc2ccccc2cc1-c1csc(Nc2nc3c(F)cccc3s2)n1 ?
LmPK inh: 5.9%; CHX counter: 5.3; SARS PLP yeast: -12.0%; TbPYK inhibitor: -16.7%; Shiga inhibitor: 2.2; NS1 function inh: 27.3%

Results for Cc1ccc2c(c1)c(N=NC(N)=O)c(O)n2C ?
LmPK inh: -8.2%; CHX counter: 1.1; SARS PLP yeast: 0.8%; TbPYK inhibitor: 5.0%; Shiga inhibitor: 14.8; NS1 function inh: 3.0%

How did CC(=O)Nc1ccc(/C=C2\CCc3ccccc3C2=O)cc1 do in these assays?
LmPK inh: 2.5%; CHX counter: 22.8; SARS PLP yeast: -4.8%; TbPYK inhibitor: 1.0%; Shiga inhibitor: -3.9; NS1 function inh: -2.8%

How did CC(C)Cc1ccc(S(=O)(=O)Nc2cc3c(cc2N2CCOCC2)n(C)c(=O)c(=O)n3C)cc1 do in these assays?
TbPYK inhibitor: 0.0%

What do the screens show for `Cc1cc(OCC(F)(F)C(F)(F)C(F)(F)C(F)F)nc(N)n1`?
LmPK inh: -0.9%; CHX counter: 46.4*; SARS PLP yeast: 4.6%; TbPYK inhibitor: -1.2%; Shiga inhibitor: 77.8*; NS1 function inh: 7.2%

Results for Cc1cccc(NCc2ccc(N(C)C)cc2)n1 ?
LmPK inh: 2.0%; CHX counter: 44.7*; SARS PLP yeast: 9.9%; TbPYK inhibitor: -8.3%; Shiga inhibitor: 90.8*; NS1 function inh: 3.4%

What do the screens show for `COc1ccc(Cn2c(-c3ccc(Br)cc3)c[n+]3ccccc23)cc1`?
LmPK inh: -11.2%; CHX counter: 56.6*; SARS PLP yeast: -6.1%; TbPYK inhibitor: 3.3%; Shiga inhibitor: 48.6*; NS1 function inh: -5.0%

Results for COc1ccc(CNC(=O)CCCN2C(=O)c3cccnc3Oc3ccc(Cl)cc32)cc1 ?
TbPYK inhibitor: -5.3%[15.4 µM]

How did Cc1ccccc1OCC(=O)OCC(=O)c1ccc(OCc2ccccc2)cc1 do in these assays?
LmPK inh: 8.4%; CHX counter: 59.5*; SARS PLP yeast: 12.3%; TbPYK inhibitor: -3.4%; Shiga inhibitor: 80.8*; NS1 function inh: -1.5%

Results for NC(=O)c1cccc(NC(=O)Nc2ccc(Cl)cc2)c1 ?
LmPK inh: -1.0%; CHX counter: 18.5*; TbPYK inhibitor: 0.7%; Shiga inhibitor: 21.5; NS1 function inh: 11.4%

How did OC1(c2ccc(Cl)c(C(F)(F)F)c2)CCN(CCCC(c2ccc(F)cc2)c2ccc(F)cc2)CC1 do in these assays?
CHX counter: -16.3; TbPYK inhibitor: -10.0%; Shiga inhibitor: -15.3

Screening results deposited in PubChem by National Center for Advancing Translational Sciences (NCATS).
